# Test results reported in PubChem BioAssay AID652176 (Sanford-Burnham Center for Chemical Genomics, 2013).
# Screen size: about 2,400 compounds; about 25 (1%) were called active.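 How the source made its calls: active means replicate-average signal at least 3 plate SD below neutral wells, shown as high inhibition, flagging enzyme-inhibiting false positives; inactive means the rest.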 Not all results are given here.
# System: Beta-galactosidase (Escherichia coli), counter-screen for EBI2 antagonists
# Assay: E. coli beta-galactosidase enzyme inhibition, confirmation, counter-screen for EBI2 antagonist project, biochemical, luminescence, single concentration (AID 652176);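 further: 0% = DMSO wells with enzyme and 100% = wells lacking enzyme; higher means stronger loss of beta-gal luminescence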
# Details: purified beta-galactosidase, luminescent Galacton Star, 15 min; at 5 µM; active compounds read high
row,SMILES,inhibition
1,CC(C)N(Cc1ccccc1)C(=S)Nc1ccc(OC(F)F)cc1,7.71% (inactive)
2,O=C(c1ccc(-n2cnnn2)cc1)N1CCN(C(c2ccccc2)c2ccccc2)CC1,5.89% (inactive)
3,Cc1ccc(N2CC(C(=O)Nc3ccc(S(=O)(=O)N4CCCC4)cc3)CC2=O)cc1C (centres undefined),2.23% (inactive)
4,O=C(COc1ccc(Cl)cc1)N1CCN(c2cccc(C(F)(F)F)c2)CC1,4.01% (inactive)
5,Cc1cccc(N2CCN(C(=O)c3cc4c(=O)[nH]c5ccccc5c4n3C)CC2)c1C,5.01% (inactive)
6,CCCCC(=O)N(C)c1c(CC)nc2c(OCc3ccc(Cl)cc3Cl)cccn12,-8.17% (inactive)
7,O=C(NCCCc1ccccc1)C1CCC(=O)N(CCc2ccc(Cl)cc2)C1 (centres undefined),1.78% (inactive)
8,Cc1nc2ccc(C(=O)N3CCN(c4ccccc4)CC3)cc2s1,-10.1% (inactive)
9,COc1ccc(N(CC(=O)Nc2cc(OC)ccc2OC)S(=O)(=O)c2c(C)noc2C)cc1,6.51% (inactive)
10,N#Cc1ccc(C(c2nnnn2CCc2ccccc2)N2CCCCCC2)cc1 (centres undefined),7.67% (inactive)
11,N#Cc1ccc(C2=CC(=O)C[C@H](c3ccc(Cl)cc3)C2)cc1,9% (inactive)
12,Cc1nc(-c2ccccc2)sc1C(=O)/C=C/c1ccccc1,12% (inactive)
13,O=C(c1cc2ccccc2o1)N1CCN(S(=O)(=O)c2ccc(Cl)s2)CC1,3.41% (inactive)
14,O=C(COc1ccc2c(c1)CCC2)N1CCN(c2ccc(F)cc2)CC1,-10.9% (inactive)
15,Cc1cccc(C)c1-n1nnnc1C(CCc1ccccc1)N1CCN(C/C=C/c2ccccc2)CC1 (centres undefined),-14.6% (inactive)
16,CCOc1ccc(CCN2C(=S)N([C@@H](CC(C)C)CN3CCC[C@@H]3CN3C(=S)NC[C@@H]3Cc3ccc(O)cc3)C[C@@H]2Cc2ccc(O)cc2)cc1,-18.9% (inactive)
17,Cc1cs/c(=N\N=C\c2ccc(O)cc2)n1Cc1ccco1,10% (inactive)
18,Cc1ccc(S(=O)(=O)N2CCN(CC(=O)N/N=C/c3ccc(Br)s3)CC2)cc1,3.3% (inactive)
19,COc1ccc(NC(=O)N2CCC(Cc3ccccc3)CC2)cc1,-4.45% (inactive)
20,Fc1ccccc1/C=N/Nc1cc(N2CCCCC2)ncn1,-5.12% (inactive)
21,Cc1cccc(OCC(O)CN2CCN(S(=O)(=O)c3ccc(C)cc3C)CC2)c1 (centres undefined),-7.67% (inactive)
22,CCC(c1nnc(SCC(=O)NNC(=O)c2ccccc2)n1Cc1ccccc1)N(C)C (centres undefined),-17.6% (inactive)
23,Cc1ccc(S(=O)(=O)N2CCN(C(=O)CSc3cc(C)ccc3C)CC2)c(C)c1,2.31% (inactive)
24,COc1cccc(NC(=O)Cn2c3ccc(F)cc3c3nc4n(c(=O)c32)CCS4)c1,1.47% (inactive)
